# Results: PubChem BioAssay (Tox21)
# Values without a mark were called inactive. Results filed as inconclusive are left out. Entries that show only a call come without a potency. Activity calls are given as the source filed them. Unless noted, calls come from the whole dose curve; as a rule, active = well fitted curve in the direction sought with a large enough effect in the repeat runs; inconclusive = weak or mixed curves; inactive = no such curve, though single readings can be large; an effect the other way counts as inactive or inconclusive.
# What was measured:
# [1] = molecular target: Thyrotropin receptor (Homo sapiens) (UniProt P16473); test: qHTS assay to identify small molecule antagonists of the thyroid stimulating hormone receptor (TSHR) signaling pathway (AID 1259385; calls by dose curve; note: nearly all actives have a fitted effect of over 20% in size)
# Thyrotropin receptor (Homo sapiens), sequence (P16473 whole entry, looked up): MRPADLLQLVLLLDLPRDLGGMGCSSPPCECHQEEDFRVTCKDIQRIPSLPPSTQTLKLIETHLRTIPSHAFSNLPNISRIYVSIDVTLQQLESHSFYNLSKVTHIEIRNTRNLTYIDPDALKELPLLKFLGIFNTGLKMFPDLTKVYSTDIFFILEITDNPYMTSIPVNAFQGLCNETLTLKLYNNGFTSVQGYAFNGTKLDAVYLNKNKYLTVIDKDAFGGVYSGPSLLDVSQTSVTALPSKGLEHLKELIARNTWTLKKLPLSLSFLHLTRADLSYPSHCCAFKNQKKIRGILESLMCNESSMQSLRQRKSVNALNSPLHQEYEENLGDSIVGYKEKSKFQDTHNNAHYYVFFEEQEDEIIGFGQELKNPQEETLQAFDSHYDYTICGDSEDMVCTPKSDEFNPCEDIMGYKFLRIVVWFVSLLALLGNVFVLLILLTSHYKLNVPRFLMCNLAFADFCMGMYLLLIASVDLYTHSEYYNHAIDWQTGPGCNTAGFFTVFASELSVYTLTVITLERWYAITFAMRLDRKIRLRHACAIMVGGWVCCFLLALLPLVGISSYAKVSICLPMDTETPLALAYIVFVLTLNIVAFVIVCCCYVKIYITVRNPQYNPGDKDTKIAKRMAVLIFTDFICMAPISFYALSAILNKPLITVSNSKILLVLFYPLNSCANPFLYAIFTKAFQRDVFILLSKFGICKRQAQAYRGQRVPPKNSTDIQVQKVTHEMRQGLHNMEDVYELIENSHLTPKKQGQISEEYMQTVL
# Procedure, shortened: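 Antagonist mode: compound-treated TSHR-expressing HEK293 cells were stimulated with 1.5 ng/mL TSH (final) in presence of Ro20-1724 for 30 min at RT. HTRF cAMP detection after 1 h; each compound tested at 15 concentrations, triplicate.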
# [2] = qHTS assay to identify small molecule agonists of the estrogen receptor alpha (ER-alpha) signaling pathway in the presence of an antagonist - cell viability counter screen (AID 1259386);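 note: series mostly up to about 92 µM; cells exposed to compounds for 22 h at 37 °C before the viability read; nearly all actives have a fitted effect of over 30% in size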
# Procedure, shortened: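 In this counter screen, compound effects on VM7Luc4E2 viability were tested in the presence of the antagonist ICI-182,780 at 10.0nM final. Compounds were dosed at 15 concentrations, exposure lasted 22hr, and the CellTiter-Fluor signal was read.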
# [3] = molecular target: Progesterone receptor (Homo sapiens) (UniProt P06401); test: qHTS assay to identify small molecule agonists of the progesterone receptor (PR) signaling pathway (AID 1346784; calls by dose curve; note: nearly all actives have a fitted effect of over 30% in size)
# Progesterone receptor (Homo sapiens), sequence (P06401 whole entry, looked up): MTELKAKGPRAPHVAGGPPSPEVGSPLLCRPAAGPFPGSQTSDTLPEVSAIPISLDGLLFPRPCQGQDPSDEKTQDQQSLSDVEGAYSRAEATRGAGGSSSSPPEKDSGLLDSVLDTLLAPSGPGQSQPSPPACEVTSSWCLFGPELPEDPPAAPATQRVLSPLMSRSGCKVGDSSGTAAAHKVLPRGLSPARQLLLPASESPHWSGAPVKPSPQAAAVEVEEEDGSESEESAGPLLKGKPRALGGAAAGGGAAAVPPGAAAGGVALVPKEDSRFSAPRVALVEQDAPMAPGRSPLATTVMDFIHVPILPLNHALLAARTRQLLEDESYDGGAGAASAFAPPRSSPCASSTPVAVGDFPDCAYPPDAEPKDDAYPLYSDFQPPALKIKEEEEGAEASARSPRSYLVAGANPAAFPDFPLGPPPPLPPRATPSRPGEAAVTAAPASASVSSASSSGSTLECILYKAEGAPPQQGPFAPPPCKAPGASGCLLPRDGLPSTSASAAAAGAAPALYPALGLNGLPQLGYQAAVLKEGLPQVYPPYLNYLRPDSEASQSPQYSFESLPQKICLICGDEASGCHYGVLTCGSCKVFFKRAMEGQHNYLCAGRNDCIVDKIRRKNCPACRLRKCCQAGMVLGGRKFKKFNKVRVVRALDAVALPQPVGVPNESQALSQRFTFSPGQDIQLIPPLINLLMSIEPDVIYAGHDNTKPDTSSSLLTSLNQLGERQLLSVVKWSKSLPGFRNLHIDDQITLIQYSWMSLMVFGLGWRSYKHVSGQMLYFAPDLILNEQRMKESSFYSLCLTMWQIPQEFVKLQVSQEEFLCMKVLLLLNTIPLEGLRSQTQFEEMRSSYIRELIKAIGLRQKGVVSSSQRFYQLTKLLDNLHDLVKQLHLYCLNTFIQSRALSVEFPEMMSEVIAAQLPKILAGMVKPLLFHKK
# Procedure, shortened: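 PR-UAS-bla HEK 293T cells (beta-lactamase reporter under UAS) in 2% charcoal-stripped FBS, dosed with 23 nL compound after 6 hr, incubated 16hr at 37C. LiveBLAzer B/G FRET substrate added, fluorescence read after 2 hours.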
# [4] = molecular target: Progesterone receptor (Homo sapiens) (UniProt P06401); test: qHTS assay to identify small molecule antagonists of the progesterone receptor (PR) signaling pathway (AID 1346795; active = well fitted inhibition curve with a large enough effect in the signal ratio in the repeat runs, not every such curve was filed as active; the % refers to the signal ratio)
# Procedure, shortened: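 PR-UAS-bla HEK293T cells with beta-lactamase reporter under UAS control, in 2% charcoal-stripped FBS, treated with compounds plus 1 nM promegestone (R5020, final) for 16 hr at 37C. Read-out: FRET beta-lactamase substrate fluorescence after 2 hr at room temperature.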
# [5] = qHTS assay to identify small molecule antagonists of the progesterone receptor (PR) signaling pathway - cell viability counter screen (AID 1346798); note: series mostly up to about 92 µM; nearly all actives have a fitted effect of over 50% in size
# Procedure, shortened: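 PR-UAS-bla HEK293T cells, 3,000/well in 2% charcoal-stripped FBS medium, dosed with compounds plus R5020 agonist and incubated 16 h at 37C. Viability then measured in the same wells by CellTiter-Glo luminescence after 30 min at RT.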
# [6] = qHTS assay to identify small molecule agonists of the progesterone receptor (PR) signaling pathway - cell viability counter screen (AID 1346799; calls by dose curve; note: nearly all actives have a fitted effect of over 45% in size)
# Procedure, shortened: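 Counter screen in the PR-UAS-bla HEK293T wells (2% charcoal-stripped FBS, 16 h compound exposure at 37 C) after the bla read. CellTiter-Glo added, 30 min at room temperature, luminescence read as cell viability.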
# [7] = qHTS assay to identify small molecule antagonists of the TGF-beta/Smad signaling pathway - cell viability counter screen (AID 1346824); note: nearly all actives have a fitted effect of over 50% in size
# Procedure, shortened: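 Cytotoxicity counter-screen run in the same wells as the beta-lactamase Smad reporter read: CellTiter-Glo luminescence after 30 min at room temperature. HEK 293T SBE-bla cells had 5 hr compound exposure at 37 C with TGF-beta1 (0.25 ng/mL stock).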
# [8] = qHTS assay to identify small molecule agonists of the TGF-beta/Smad signaling pathway (AID 1346859; active = well fitted activation curve with a large enough effect in the signal ratio in the repeat runs, not every such curve was filed as active; the % refers to the signal ratio; note: series mostly up to about 77 µM)
# Procedure, shortened: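 SBE-bla HEK293T cells plated overnight, then compound exposure for 5 h at 37 C. Beta-lactamase reporter read with LiveBLAzer B/G FRET substrate after 2 h at room temperature, fluorescence at 405 nm excitation, 460/530 nm emission.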
# [9] = molecular target: Thyrotropin-releasing hormone receptor (Homo sapiens) (UniProt P34981); test: qHTS assay to identify small molecule agonists of the thyrotropin-releasing hormone receptor (TRHR) signaling pathway (AID 1346891; calls by dose curve; note: series mostly up to about 58 µM)
# Thyrotropin-releasing hormone receptor (Homo sapiens), sequence (P34981 whole entry, looked up): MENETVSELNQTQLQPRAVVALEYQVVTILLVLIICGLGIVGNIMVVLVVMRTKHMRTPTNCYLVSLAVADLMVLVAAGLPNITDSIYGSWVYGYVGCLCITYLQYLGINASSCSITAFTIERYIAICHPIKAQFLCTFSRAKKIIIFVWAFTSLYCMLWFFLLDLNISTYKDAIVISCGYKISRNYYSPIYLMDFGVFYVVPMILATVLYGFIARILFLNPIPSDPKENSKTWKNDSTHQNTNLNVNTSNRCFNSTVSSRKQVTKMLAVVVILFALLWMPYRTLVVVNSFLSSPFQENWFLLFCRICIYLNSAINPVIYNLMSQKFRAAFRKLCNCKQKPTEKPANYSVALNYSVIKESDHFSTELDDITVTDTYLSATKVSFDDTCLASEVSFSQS
# Procedure, shortened: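 HEK293 cells expressing TRHR plated 18 h at 37 C/5% CO2, calcium dye-loaded 2 h at 37 C, then compound added (agonist mode); kinetic calcium fluorescence read 3 min at 1 s intervals; 15 concentrations in triplicate.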
# [10] = Human pregnane X receptor (PXR) small molecule agonists, qHTS cell viability counter screen (AID 1346977); note: nearly all actives have a fitted effect of over 50% in size
# Procedure, shortened: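 PXR-Luc HepG2 cells (2,000/well, 5% charcoal-stripped FBS) preincubated 5 hr, then exposed to compounds 24 hr at 37 C. Viability read in the same wells by CellTiter-Fluor fluorescence, reagent added at 23 hr, 1 hr incubation.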
# [11] = Caspase-3/7 induction in HepG2 cells by small molecules, qHTS assay (AID 1346978); note: nearly all actives have a fitted effect of over 15% in size
# Procedure, shortened: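 Caspase-3/7 induction was measured by Caspase-Glo 3/7 luminescence (30 min, room temperature) after a 17 hr compound exposure of wild-type HepG2 cells seeded at 2,000 per well and pre-incubated 5 hr.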
# [12] = Caspase-3/7 induction in CHO-K1 cells by small molecules, qHTS assay (AID 1346980); note: nearly all actives have a fitted effect of over 15% in size
# Procedure, shortened: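 Luminescent Caspase-Glo 3/7 read (30min, room temperature) quantified apoptosis induction. Cells were wild-type CHO-K1, treated with compound for 17hr at 37 C and 5% CO2.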
# [13] = Caspase-3/7 induction in HepG2 cells by small molecules, qHTS cell viability counter screen (AID 1346981); note: series mostly up to about 92 µM; nearly all actives have a fitted effect of over 30% in size
# Procedure, shortened: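 In this quantitative HTS counter screen, compounds delivered in DMSO were left on unmodified HepG2 cells for 16 hr at 37 C. Viability was then determined fluorometrically with CellTiter-Fluor, in parallel with caspase-3/7 induction in the same wells.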
# [14] = molecular target: Nuclear receptor subfamily 1 group I member 2 (Homo sapiens) (UniProt O75469); test: Human pregnane X receptor (PXR) small molecule agonists, qHTS assay (AID 1346982); note: nearly all actives have a fitted effect of over 35% in size; note: potency is the fitted concentration of half-maximal effect
# Nuclear receptor subfamily 1 group I member 2 (Homo sapiens), sequence (O75469 whole entry, looked up): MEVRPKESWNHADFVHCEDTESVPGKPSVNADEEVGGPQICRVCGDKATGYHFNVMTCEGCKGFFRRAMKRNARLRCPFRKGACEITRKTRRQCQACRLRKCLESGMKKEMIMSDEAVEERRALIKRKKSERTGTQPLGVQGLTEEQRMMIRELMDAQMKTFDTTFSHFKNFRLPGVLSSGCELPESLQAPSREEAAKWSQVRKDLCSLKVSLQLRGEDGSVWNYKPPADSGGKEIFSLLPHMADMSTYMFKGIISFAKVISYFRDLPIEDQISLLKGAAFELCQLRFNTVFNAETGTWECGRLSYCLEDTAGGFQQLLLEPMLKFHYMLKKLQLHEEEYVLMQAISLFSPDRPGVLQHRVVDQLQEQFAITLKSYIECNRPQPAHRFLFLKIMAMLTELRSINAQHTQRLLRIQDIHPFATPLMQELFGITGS
# Procedure, shortened: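 Reporter HepG2 cells expressing PXR-Luc are cultured in charcoal-stripped FBS (5%), treated with compounds for 24 hr at 37 C, and assayed by ONE-Glo luminescence after 30 min at room temperature.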
# [15] = molecular target: Nuclear receptor subfamily 1 group I member 2 (Rattus norvegicus) (UniProt Q9R1A7); test: Rat pregnane X receptor (rPXR) activation by small molecules, qHTS assay (AID 1346983); conditions: rPXR luciferase reporter cells, One-Glo luminescence, 24 h; max activation: hits give high values; note: nearly all actives have a fitted effect of over 20% in size
# Nuclear receptor subfamily 1 group I member 2 (Rattus norvegicus), sequence (Q9R1A7 whole entry, looked up): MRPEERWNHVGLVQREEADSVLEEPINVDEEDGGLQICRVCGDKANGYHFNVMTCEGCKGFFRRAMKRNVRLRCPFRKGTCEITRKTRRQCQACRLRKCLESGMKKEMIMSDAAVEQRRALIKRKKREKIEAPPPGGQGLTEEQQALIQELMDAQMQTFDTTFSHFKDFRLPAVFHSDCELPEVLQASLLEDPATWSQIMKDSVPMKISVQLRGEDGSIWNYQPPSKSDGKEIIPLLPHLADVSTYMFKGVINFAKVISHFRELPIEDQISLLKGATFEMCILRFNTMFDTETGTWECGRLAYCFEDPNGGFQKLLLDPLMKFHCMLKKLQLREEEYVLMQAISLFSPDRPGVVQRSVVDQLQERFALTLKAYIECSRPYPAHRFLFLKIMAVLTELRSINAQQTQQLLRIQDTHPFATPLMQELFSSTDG
# Procedure, shortened: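 Luminescent readout (One-Glo luciferase, 30 min room temperature) followed 24 hr compound treatment at 37 C of rPXR cells plated 2,000 per well and preincubated 5hr; qHTS format with compounds delivered in DMSO.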
# [16] = molecular target: Nuclear receptor subfamily 1 group I member 2 (Homo sapiens) (UniProt O75469); test: CYP3A4 induction through human pregnane X receptor (PXR) by small molecules, qHTS assay (AID 1346984); note: nearly all actives have a fitted effect of over 40% in size
# Procedure, shortened: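 Induction measured in HepG2-based DPX-2 cells co-expressing human PXR and a CYP3A4 promoter-driven luciferase. After a 24-hour compound exposure, cells received CYP3A4 luciferin substrate at 3uM final for 3 hours, and light output was then recorded.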
# [17] = qHTS assay to identify small molecule agonists of the TGF-beta/Smad signaling pathway - cell viability counter screen (AID 1346829); note: top concentration of the series differs between compounds; nearly all actives have a fitted effect of over 45% in size
# Procedure, shortened: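 Tox21 qHTS format: SBE-bla HEK 293T cells treated with DMSO-dissolved compounds for 5 hr; CellTiter-Glo luminescence after 30 min at room temperature.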
# [18] = Caspase-3/7 induction in CHO-K1 cells by small molecules, qHTS cell viability counter screen (AID 1346979); note: nearly all actives have a fitted effect of over 35% in size
# Procedure, shortened: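 Wild-type CHO-K1 cells (1,500/well) treated with compound after 5 h plating; after 16 h at 37C, viability read as CellTiter-Fluor fluorescence following 1 h reagent incubation, in the same wells as the caspase read.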
# [19] = molecular target: Thyrotropin-releasing hormone receptor (Homo sapiens) (UniProt P34981); test: qHTS assay to identify small molecule antagonists of the thyrotropin-releasing hormone receptor (TRHR) signaling pathway (AID 1346877; active = well fitted inhibition curve with a large enough effect in the repeat runs, not every such curve was filed as active; note: series mostly up to about 51 µM)
# Procedure, shortened: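 Kinetic fluorescence (3 min, 1 s resolution) following stimulation with TRH at 1 nM final; HEK293 cells bearing human TRHR; 5 min compound preincubation at RT; concentration-response over 15 points, triplicates.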
# [20] = molecular target: Nuclear receptor subfamily 1 group I member 2 (Homo sapiens) (UniProt O75469); test: Human pregnane X receptor (PXR) activation by small molecules, qHTS assay (AID 1346985); note: nearly all actives have a fitted effect of over 40% in size
# Procedure, shortened: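 DPX-2 cells (HepG2 co-transfected with a PXR response element and a CYP3A4-promoter luciferase construct) were seeded at 2,000 per well, rested 5 hr at 37C, then exposed to DMSO-dissolved compounds for 24 hr. Activation was read as luciferase luminescence.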
SMILES,Potency [1],Potency [2],Potency [3],Potency [4],Potency [5],Potency [6],outcome [7],outcome [8],outcome [9],Potency [10],Potency [11],Potency [12],Potency [13],Potency [14],max activation [15] [%],Potency [16],outcome [17],Potency [18],outcome [19],Potency [20]
CC(C)(C)NCC(O)COc1ccc(NC(=O)NC2CCCCC2)cc1 (configuration not stated),inactive,inactive,inactive,inactive,inactive,inactive,inactive,inactive,inactive,inactive,inactive,inactive,inactive,inactive,0.0743,inactive,,,,
C=CC(O)CCCCC (configuration not stated),inactive,inactive,inactive,inactive,inactive,inactive,inactive,inactive,inactive,inactive,,inactive,inactive,inactive,,,inactive,inactive,,
CC(=O)Nc1ccccc1O,inactive,inactive,inactive,inactive,inactive,inactive,inactive,inactive,inactive,inactive,,inactive,inactive,,,,inactive,inactive,,
CC(C)Cc1nccs1,inactive,inactive,inactive,inactive,inactive,inactive,inactive,inactive,inactive,inactive,inactive,inactive,inactive,inactive,,,inactive,inactive,,
COc1ccnc2c1CCCCC2S(=O)c1nc2ccccc2[nH]1 (configuration not stated),inactive,inactive,inactive,inactive,inactive,inactive,inactive,,inactive,,inactive,inactive,inactive,29.8 µM (active),,,,inactive,inactive,
CCCCC(CC)COCCC#N (configuration not stated),inactive,inactive,inactive,inactive,inactive,inactive,inactive,,inactive,inactive,inactive,inactive,inactive,inactive,,,inactive,inactive,inactive,
CCC[Si](OC)(OC)OC,inactive,inactive,inactive,inactive,inactive,inactive,inactive,inactive,inactive,inactive,inactive,inactive,inactive,inactive,,,inactive,inactive,inactive,
O=C(O)c1ccncc1,inactive,inactive,inactive,inactive,inactive,inactive,,inactive,inactive,,inactive,inactive,inactive,,,,inactive,inactive,inactive,
CS(C)=O,inactive,inactive,inactive,inactive,inactive,inactive,inactive,inactive,,inactive,inactive,,inactive,inactive,,,inactive,,,
Nc1ccc(F)cc1F,inactive,inactive,inactive,inactive,inactive,inactive,inactive,inactive,,,inactive,inactive,inactive,inactive,,,inactive,,,
O=C(O)CNc1ccccc1,inactive,inactive,inactive,inactive,inactive,inactive,inactive,inactive,inactive,inactive,inactive,inactive,inactive,inactive,,,,,inactive,
C=CC(C)CCC=C(C)C (configuration not stated),inactive,inactive,inactive,inactive,inactive,inactive,inactive,inactive,inactive,inactive,inactive,inactive,inactive,inactive,,,inactive,inactive,inactive,
COc1ccc(/C(C)=C/C(=O)O)c(OC)c1,inactive,inactive,inactive,inactive,inactive,inactive,inactive,inactive,,inactive,inactive,inactive,inactive,inactive,,,inactive,inactive,,
FC1(F)C(F)(F)C(F)(F)C2(F)C(F)(C1(F)F)C(F)(F)C(F)(F)C1(F)C(F)(F)C(F)(F)C(F)(F)C(F)(F)C12F (configuration not stated),inactive,inactive,inactive,inactive,inactive,inactive,inactive,,,inactive,inactive,inactive,inactive,inactive,,,inactive,,,
Clc1nc2ccccc2nc1Cl,inactive,inactive,inactive,inactive,inactive,inactive,inactive,inactive,inactive,inactive,inactive,inactive,inactive,61.8 µM (active),,,inactive,inactive,inactive,
CC(CN=Cc1ccccc1O)N=Cc1ccccc1O (configuration not stated),inactive,inactive,inactive,inactive,inactive,inactive,inactive,inactive,inactive,inactive,,inactive,inactive,inactive,,,inactive,,inactive,
C[C@@H](O)[C@H]1C(=O)N2C(C(=O)O)=C(S[C@@H]3CN[C@H](CNS(N)(=O)=O)C3)[C@H](C)[C@H]12,inactive,inactive,inactive,inactive,inactive,inactive,inactive,inactive,inactive,inactive,,inactive,inactive,18.8 µM (active),-2.11,inactive,inactive,,inactive,inactive
CCCCCCCCCCCC(=O)OCC,inactive,inactive,inactive,inactive,inactive,inactive,inactive,inactive,,,inactive,inactive,inactive,inactive,,,inactive,inactive,,
